In PubChem BioAssay AID687014 (The Scripps Research Institute Molecular Screening Center, 2013):
In all, about 370,000 compounds went through this assay and about 6,800 (1.8%) were called active.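 How the source made its calls: active means activation above a cutoff set at the mean of all screened compounds plus 3 SD (cut at about 10% in these data); inactive means the rest.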 Many of the other results were omitted from the sample, so actives are more common in it than they were.

The compounds below were run on Nuclear hormone receptor DAF-12 (Heterodera glycines), GAL4 fusion (assay: hgDAF-12 GAL4 fusion reporter activation – cell-based, luminescence, HEK293, UAS-luciferase, primary screen (AID 687014;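 further: 0% = DMSO wells and 100% = sodium butyrate wells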)). Conditions: HEK293 GAL4-hgDAF12 UAS-luciferase reporter, agonist luminescence; at 6.8 µM; hits give high values; normalized to butyrate control.
For `COc1cc(CN2CCNC(=O)C2CC(=O)NCCc2ncccc2C)cc(OC)c1` (stereo not given), the activation was -1.06% (inactive).
With `O=C(CSc1nnc(-c2ccco2)o1)NCC(=O)c1ccccc1` the activation was -1.52% (inactive).
With `CC1=C(C(=O)NC2CC(C)(C)Cc3c2cnn3-c2ccc(C)cc2)OCCO1` (stereo not given) the activation was -2.28% (inactive).
`COc1cccc2cc(/C(C)=N/NC(=O)c3ccco3)oc12` was tested, and the activation was 4.73% (inactive).
With `CC(CCN1CCC(C(O)(c2ccccc2)c2ccccc2)CC1)Oc1ccc(C(F)(F)F)cc1` (stereo not given) the activation was 0.45% (inactive).
With `O=C(NCCCN1CCOCC1)c1cc(-c2ccccc2F)no1` the activation was 14.2% (active).
For `Cc1ccc(-c2nnc(-n3nnc4ccccc43)c3ccccc23)cc1`, the activation was 0.07% (inactive).
For `COC(=O)c1cc2c(c3c4cc(F)ccc4n(S(=O)(=O)c4ccccc4)c13)C(=O)N(Cc1ccccc1OC)C2`, the activation was 0.57% (inactive).
With `O=C(NCCc1csc(-c2ccccc2)n1)c1ccccc1F` the activation was -3.44% (inactive).
In the case of `CN1[C@H](Cc2ccccc2)COc2cccc(N3CCSCC3)c2S1(=O)=O`, the activation is reported as 4.83% (inactive).
For `NS(=O)(=O)c1ccc2nc(NC(=O)CS(=O)(=O)c3ccc(F)cc3)sc2c1`, the activation was 2.11% (inactive).
With `Cc1ccc(-n2cc3ccc([N+](=O)[O-])cc3n2)cc1` the activation was 17.1% (active).
`Cc1ccccc1Nc1nc(N)nc(CSc2ccccc2)n1` was tested, and the activation was 16.4% (active).
With `COC(=O)C[C@@H]1CC[C@H]2[C@@H](COc3ccc(NS(=O)(=O)CC(F)(F)F)cc3C(=O)N2C)O1` the activation was -0.04% (inactive).
`CCOC(=O)N1CCN(C(=O)C[C@H]2C[C@@]3(C(=O)OC)C(=C[C@H](C(C)(C)C)O[C@@H]3C)N(Cc3ccc(Cl)cc3Cl)C2=O)CC1` was tested, and the activation was 0% (inactive).
With `CC1(C)OC(=O)C2=C(CC(CCc3ccccc3)OC2c2ccc(Cl)cc2)O1` (stereo not given) the activation was 3.41% (inactive).
For `O=C(N[C@H](Cc1ccccc1)C(=O)N1CCCN(Cc2cccs2)CC1)[C@H]1O[C@@H](n2ccc(=O)[nH]c2=O)[C@H](O)[C@@H]1O`, the activation was -0.37% (inactive).
`CC(Sc1nc2cc(Cl)ccc2s1)C(=O)Nc1ccc2c(c1)OCO2` (stereo not given) was tested, and the activation was 7.08% (inactive).
With `CN(CCO)c1ccc(/C=N/Nc2nncc3ccccc23)cc1` the activation was 10.7% (active).
`O=C(Cn1c(-c2cncs2)nc2ccccc21)NC1CCCC1` was tested, and the activation was 0.16% (inactive).
`Nc1ccc2c(c1)C(O)c1ccc(Cl)cc1-2` (stereo not given) was tested, and the activation was 2.17% (inactive).
For `O=c1oc2ccccc2cc1-c1cn(-c2ccccc2)c(=S)[nH]1`, the activation was -16.8% (inactive).
For `Cc1ccc(OCc2nnc(SC/C=C/c3ccccc3)n2Cc2ccco2)cc1`, the activation was -2.63% (inactive).
For `CCSc1nnc(NC(=O)c2ccc(C)cc2)s1`, the activation was 14.4% (active).
For `Cc1cccc(N2C(=O)SC(N(CC(=O)O)c3cccc(C)c3)C2=O)c1` (stereo not given), the activation was 2.06% (inactive).
For `Cn1c(-c2ccc(C(=O)c3ccccc3)s2)nc2ccccc21`, the activation was 13.5% (active).
With `Cn1c(SCc2c(F)cccc2Cl)nnc1-c1cnccn1` the activation was 8.5% (inactive).
For `O=Cc1cn(CCOc2ccc(F)cc2)c2ccccc12`, the activation was -2.45% (inactive).
`COc1cc(OC)c(-n2cc(-c3ccc(Cl)cc3)[nH]c2=O)cc1Cl` was tested, and the activation was -2.27% (inactive).
For `COC(=O)C1CN(CC(C)C)CCS(=O)(=O)N1Cc1ccc(F)cc1` (stereo not given), the activation was -3.03% (inactive).
In the case of `Cc1ccc2nc(-c3cccnc3)c(NC3CCCC3)n2c1`, the activation is reported as -2.27% (inactive).
With `Cc1ccc(-c2nc(-c3ccncc3)no2)c(C)c1` the activation was 12.5% (active).
For `COc1ccc(-c2csc(Cc3nc(O)cs3)n2)cc1`, the activation was 21.6% (active).
In the case of `CCOc1ccc(N2CC(C(=O)NCc3ccccn3)CC2=O)cc1` (stereo not given), the activation is reported as -1.47% (inactive).
With `COC(=O)[C@]12C[C@H](CC(=O)NCc3ccccc3)C(=O)N(CCc3ccc(OC)c(OC)c3)C1=C[C@H](C(C)(C)C)O[C@@H]2C` the activation was 0.98% (inactive).
For `N[C@@H](Cc1ccccc1)C(=O)N1CCC[C@@H]1C(=O)N1CCC2CCN(S(=O)(=O)c3ccccc3)CC21` (stereo not given in full), the activation was 2.75% (inactive).
`COC(=O)Cc1nnn2c1[C@H](C)[C@@H](OC)c1cc(Br)ccc1-2` was tested, and the activation was 3.49% (inactive).
In the case of `COc1cc(/C=C(\C#N)c2nc3c(s2)CC(C)CC3)ccc1O` (stereo not given), the activation is reported as 13.1% (active).
`O=C(CSc1nc2sc3c(c2c(=O)n1-c1ccccc1)CCCC3)NN=Cc1ccc(OCc2ccccc2)cc1` was tested, and the activation was 4.38% (inactive).
With `COc1ccc(C2CC(c3ccccc3)=NN2C(=O)CSc2nccc(=O)[nH]2)cc1` (stereo not given) the activation was 1% (inactive).
For `CS(=O)(=O)N1CCC(C(=O)N2CCN(c3ccccc3)CC2)CC1`, the activation was -2.01% (inactive).
`COc1ccc(NC(=S)N2N=CCC2c2ccccc2)cc1` (stereo not given) was tested, and the activation was 16.5% (active).
With `O=C(Nc1ccccc1C(=O)N1CCOCC1)c1ccc(Cl)cc1` the activation was -2.57% (inactive).
For `COc1cccc(CNC(=O)[C@H]2CCCN2C(=O)[C@H]2CCCN2C(=O)C2CCCCC2)c1`, the activation was -1.24% (inactive).
In the case of `COc1ccccc1C1C(C(N)=O)=C(C)Nc2nc(CCCO)nn21` (stereo not given), the activation is reported as 0.62% (inactive).
With `Oc1ccc(/C=C/c2c(F)cccc2F)c2cccnc12` the activation was -6.27% (inactive).
For `C/C(=N/O)c1ccc(N2C(=O)C3C4C=CC(C3C2=O)C2C3C(=O)N(c5ccc(/C(C)=N/O)cc5)C(=O)C3C42)cc1` (stereo not given), the activation was -2.43% (inactive).
With `C[C@H]1CN([C@@H](C)CO)C(=O)CCCn2nncc2CO[C@@H]1CN(C)C(=O)Nc1ccc(N2CCN(C)CC2)cc1` the activation was -1.55% (inactive).
`CC(C)Nc1nnc(SCC(=O)c2c[nH]c3ccccc23)s1` was tested, and the activation was -0.17% (inactive).
In the case of `Cc1ccc(NNC(=O)C2CCC2)cc1C`, the activation is reported as 1.26% (inactive).
For `CC(C)CNc1cccc2c1S(=O)(=O)N[C@H](C)CO2`, the activation was -0.06% (inactive).
In the case of `CCC1(C)COC(c2ccc(OC)c(OC)c2)OC1` (stereo not given), the activation is reported as -1.37% (inactive).
For `CC(=O)Oc1ccc2c(=O)oc(-c3ccc([N+](=O)[O-])cc3)nc2c1`, the activation was 0.03% (inactive).
`c1csc(-c2nnc(SCc3nc4ccccc4[nH]3)o2)c1` was tested, and the activation was -0.48% (inactive).
In the case of `C#CCN([C@@H](C)C(=O)OCC)S(=O)(=O)c1ccc(Br)cc1F`, the activation is reported as 3.49% (inactive).
`O=C(Cc1ccc(Cl)cc1)NC(=S)Nc1ccccc1O` was tested, and the activation was 3.46% (inactive).
`N#CC(=C1SC=CS1)c1nc(-c2ccccc2)cs1` was tested, and the activation was 8.13% (inactive).
For `Cn1c(=NC(=O)c2ccco2)sc2cccc(F)c21`, the activation was 20.1% (active).
In the case of `COC(=O)C[C@@H]1CC[C@@H]2[C@@H](COc3ccc(NC(=O)Nc4ccc(F)c(F)c4)cc3C(=O)N2C)O1`, the activation is reported as 0.28% (inactive).
For `O=C(c1cccs1)N1CCCC(c2nc(-c3ccc(F)cc3)no2)C1` (stereo not given), the activation was 3.47% (inactive).
With `CC(C)(C)OC(=O)N[C@H](C(=O)OC(C)(C)C)c1ccc(Br)cc1` the activation was 2.51% (inactive).
`CCCCNC(=O)C[C@@H]1C(=O)N(CCc2ccc(Cl)cc2)C2=CCCC[C@]21C(=O)OCC` was tested, and the activation was -1.77% (inactive).
In the case of `CN(C)c1ccc(NC(=O)NC2CCCCN(Cc3ccc(Cl)cc3)C2=O)cc1` (stereo not given), the activation is reported as -1.5% (inactive).
With `CCOC(=O)N1CCN(Cc2oc(CO)cc(=O)c2O)CC1` the activation was 1.66% (inactive).
In the case of `COc1ccc2c(c1)CN1CN(CCc3ccccc3)S(=O)(=O)CC21` (stereo not given), the activation is reported as 0.93% (inactive).
`C/C(=N\Nc1nc2ccccc2[nH]1)c1cccs1` was tested, and the activation was 12.3% (active).
In the case of `Cc1csc2nc(COC(=O)c3cccc(N(C)C)c3)cc(=O)n12`, the activation is reported as 1.98% (inactive).
`COc1ccc(/C(N)=N/OC(=O)CCCc2ccccc2)cc1` was tested, and the activation was -0.4% (inactive).
In the case of `CCCN(CCC)C(=O)C1c2ccccc2Oc2ccccc21`, the activation is reported as -0.5% (inactive).
In the case of `CC(C)N(Cc1nnc(-c2ccc(Cl)cc2)o1)C(=O)C1=COCCO1`, the activation is reported as 0.6% (inactive).
With `COP(=O)(O)CNC(=O)OCc1ccccc1` the activation was 2% (inactive).
In the case of `O=C(OC12CCCN(C1)/C(=C/c1cccnc1)C2)C1CCCC1` (stereo not given), the activation is reported as -3.6% (inactive).
`COc1ccc(C2=CN(Cc3ccccc3)C(c3ccc(OC)cc3)CC2=O)cc1` (stereo not given) was tested, and the activation was 1.21% (inactive).
With `CC(=O)c1cccc(NC(=O)[C@@H](NC(N)=O)C(C)C)c1` the activation was -2.72% (inactive).
For `CC(C)c1ccc(Nc2nnc(SCC(=O)c3nnc(-c4ccccc4)o3)s2)cc1`, the activation was 17.7% (active).
With `Cc1cc(N2CCN(C(=O)OC(C)(C)C)C[C@H]2C)ccc1N1CCN(Cc2ccccc2)[C@H](C)C1` the activation was -0.97% (inactive).
With `COC(=O)[C@H](C(C)C)N(CCCc1cn(Cc2ccccc2)nn1)S(=O)(=O)c1ccc(F)cc1Br` the activation was -3.54% (inactive).
For `Cc1ccccc1C(=O)NC(=S)NC1CC1`, the activation was 0.72% (inactive).
`O=C(NC1CCCCCCC1)c1cccs1` was tested, and the activation was 2.58% (inactive).
`Cc1ccc2nc(-c3ccc(NC(=O)CN(C)S(=O)(=O)c4ccccc4)cc3)sc2c1` was tested, and the activation was 11.4% (active).
With `C/C(=N\OC(=O)c1ccccc1)c1c(C)nc2cc(C)ccn12` the activation was 1.13% (inactive).
In the case of `CC(=O)Nc1ccc(N2C(=O)C3C4CC(=O)C(c5ccccc54)C3C2=O)cc1` (stereo not given), the activation is reported as -0.45% (inactive).
`COc1ccc(/C=C2/CCCc3ccccc3C2=O)cc1` was tested, and the activation was 16.7% (active).
In the case of `CC(=O)c1sc(N/N=C\c2ccc(C)cc2)nc1C`, the activation is reported as 11.2% (active).
In the case of `COC(=O)C1=C(C)N(Cc2cccc(C(F)(F)F)c2)C(=NCc2ccccc2)NC1c1ccccc1C(F)(F)F` (stereo not given), the activation is reported as -1.64% (inactive).
`COc1ccc(CNC(=O)COC(=O)c2sccc2C)cc1OC` was tested, and the activation was 0.76% (inactive).
With `COC(=O)c1ccccc1Oc1c(F)c(F)nc(N2CCOCC2)c1F` the activation was -0.09% (inactive).
With `Cc1cccc(NC(=O)Cc2ccc(Br)cc2)n1` the activation was 3% (inactive).
With `COc1ccc(/C=N/Nc2ncnc3sc4c(c23)CCCC4)cc1O` the activation was 5.98% (inactive).
With `CN(Cc1c(F)cccc1Cl)C(=O)CNC(=O)c1ccc2c(c1)OCO2` the activation was 7.57% (inactive).
